Shown are actives, neighbours in structure and some others; about 2.4% of the full set was active somewhere.
D2 PAM-1 = human D2 receptor positive allosteric modulation. 360,000 tested, 0.23% active. DiscoveRx D2 beta-arrestin cells, luminescence, 90 min; 100% = 57 uM dopamine signal. AID 624464. P14416. potentiation, % (test concentration not listed); in the data active = potentiation above about 50%; inconclusive = mostly about 30% to 49%
Target sequence (P14416 whole entry, looked up): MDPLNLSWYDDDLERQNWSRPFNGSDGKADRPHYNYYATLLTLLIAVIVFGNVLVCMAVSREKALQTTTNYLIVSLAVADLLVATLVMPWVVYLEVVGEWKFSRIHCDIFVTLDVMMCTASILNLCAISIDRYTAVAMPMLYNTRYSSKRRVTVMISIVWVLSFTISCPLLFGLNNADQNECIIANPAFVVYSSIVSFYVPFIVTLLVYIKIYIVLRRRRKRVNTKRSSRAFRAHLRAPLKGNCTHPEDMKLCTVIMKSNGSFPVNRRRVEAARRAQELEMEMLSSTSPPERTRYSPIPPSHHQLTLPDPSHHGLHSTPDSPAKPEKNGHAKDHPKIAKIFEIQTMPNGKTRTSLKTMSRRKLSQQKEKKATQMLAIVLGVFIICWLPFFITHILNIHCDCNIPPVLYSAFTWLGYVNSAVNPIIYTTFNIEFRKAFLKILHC
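PathHunter beta-arrestin assay in DiscoveRx D2 cells. Compounds were added with an EC20 of dopamine (50 nM final) for 90 min at 37 deg C. Luminescence was read 1 h after detection reagent, with 57 uM dopamine as the EC100 control.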
D2 PAM-2 = positive allosteric modulators of human D2 dopamine receptor. HEK293 T-REx D2, calcium flux, EC20 dopamine potentiation. potentiation, % at 10 µM. 340,000 tested, 0.34% active. AID 485347;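 active = potentiation over 3 SD above the plate norm, cut at about 30% in these data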
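Using a no-wash calcium dye in inducible, force-coupled HEK293 Trex cells expressing D2, we tracked fluorescence each second for 180 s after compound, then for 180 s after EC20 dopamine to detect augmented signalling.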
D2 ag-1 = agonists of human D2 dopamine receptor (beta-arrestin); DiscoveRx PathHunter D2 beta-arrestin, luminescence, 90 min; 100% = 57 uM dopamine signal; activation, % (no concentration beside the values); P14416; 360,000 tested, 0.084% active; in the data active = activation above about 40%; inconclusive = between about 15% and that limit
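Agonist mode: compounds alone added to overnight-plated D2 PathHunter cells for 90 min at 37 C, with 57 uM final dopamine (EC100) defining full response. Beta-arrestin recruitment detected by chemiluminescent reagent, read after 1 h at ambient temperature.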
D2 ag-2 = D2 dopamine receptor (human) agonism. P14416. HEK293 T-REx D2 cells, calcium flux agonist mode. activation, % at 2 µM. 340,000 tested, 0.53% active;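 active = activation over 3 SD above normal in the single-dose calcium agonist read, cut at about 30% in these data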
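Tetracycline-induced HEK293 Trex cells with D2 receptor force-coupled to calcium signaling, plated overnight at 30 C and loaded with no-wash calcium dye. Calcium flux read kinetically for 180 s after compound addition; responses flag agonists.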
D2 antagonist = antagonizes the human D2 dopamine receptor | 340,000 tested, 2% active | inhibition, % at 10 µM | P14416 | AID 485344 | HEK293 TREx D2 cells, calcium flux, dopamine EC80; in the data active = inhibition above about 30%; inactive = below that, where a call was filed
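Antagonism is scored as inhibition of an EC80 dopamine-evoked calcium signal in a force-coupled, tetracycline-inducible HEK293 T-REx D2 line, with compound present 180 s before agonist.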
D3 arrestin ag = confirmation of human D3 dopamine receptor agonists, beta-arrestin | DiscoveRx D3 beta-arrestin cells, luminescence, 90 min | shares compounds with D2 ag-2 | 2,300 tested, 4% active | AID 720506 | Potency, µM (doses to about 76.9 µM), hits mostly activators; also: nearly all actives have a fitted effect of over 70% in size
D2 ag-3 = D2 receptor agonism, beta-arrestin counterscreen; shares compounds with D2 ag-2; DiscoveRx PathHunter D2 beta-arrestin, luminescence, 90 min; response scale: percent relative to full dopamine signal; Potency, µM (titrated, usually from 76.9 µM), hits mostly activators; 2,300 tested, 5.9% active; AID 720507; also: nearly all actives have a fitted effect of over 70% in size
Numbers stand for hits; 0 = inactive; ? = inconclusive; - = not tested or not shown. Unless noted, calls follow the shape of the dose curve; as a rule, active = well fitted activation curve with a large enough effect; inconclusive = small, poorly fitted or top-dose-only effect; inactive = flat fitted curve, though single readings scatter.

SMILES | D2 PAM-1 | D2 PAM-2 | D2 ag-1 | D2 ag-2 | D2 antagonist | D3 arrestin ag | D2 ag-3
CCc1nn(CC(=O)NCc2ccc(C)cc2)c(=O)c2cc3occc3n12 | - | 0 | - | 0 | - | - | -
Cc1nn(CCC(=O)Nc2ccccc2Br)c(=O)c2nn(-c3ccccc3)c(C)c12 | - | 0 | - | 0 | - | - | -
CCCn1c(C2CCCN2c2nc(C)cs2)nc2cc(Cl)c(Cl)cc21 (stereo not given) | 0 | 0 | 0 | 0 | 0 | - | -
CCN(C(=O)c1ccc(Br)o1)C1CCS(=O)(=O)C1 (stereo not given) | 0 | 0 | 0 | 0 | 0 | - | -
O=C(CSc1nnc(-c2ccccc2)n1-c1ccc(Cl)cc1)N/N=C/c1ccccc1C(=O)O | 0 | 0 | 0 | 0 | 0 | - | -
Cc1nn(-c2ccccc2)c(C)c1/C=C/C(=O)OC(C)C(=O)Nc1ncc(Cl)cc1Cl (stereo not given) | 0 | 0 | 0 | 30.4 | 0 | 0 | 0
c1ccc(N2CCN(CCc3nnc4n3CCCCC4)CC2)cc1 | 0 | 0 | 0 | 32.2 | 0 | 0 | 0
O=C(NCCN1CCN(c2ccccc2)CC1)C1CCN(S(=O)(=O)N2CCOCC2)CC1 | 0 | 0 | ? | 84.0 | 60.6 | ? | ?
CCOC(=O)c1c(C)[nH]c(C)c1C(=O)Cn1nnc(-c2ccccc2C)n1 | 0 | 0 | 0 | 0 | 0 | 0 | 0
COc1ccc(CNC(=O)c2cc(-c3cccc(Cl)c3)on2)cc1 | - | 0 | - | 0 | - | - | -
COC(=O)C(CCSC)Nc1ncnc2onc(-c3ccc(F)cc3)c12 (stereo not given) | - | 0 | - | 0 | - | - | -
O=C1c2ccncc2C(=O)N1c1cccc(Cl)c1 | 0 | 0 | 0 | 0 | 0 | - | -
CC(NC(=O)c1ccc2c(c1)OCO2)C(c1cccs1)N1CCN(c2ccccc2)CC1 (stereo not given) | 0 | 0 | 0 | 43 | 0 | 0 | 0
COc1ccc(NC(=O)C2CCCN(CCCc3ccccc3)C2)cc1OCC(C)C (stereo not given) | 0 | 0 | 0 | 75 | 80 | 0 | ?
Cc1nc2ccccc2nc(=O)c1NNc1ccccc1 | 0 | 0 | 0 | 75 | 0 | 0 | 0
COc1ccc(C)cc1NC(=O)CCN1CCN(c2ccccc2F)CC1 | 0 | 0 | 0 | 73.8 | 79.8 | 0 | ?
c1ccc(-c2ccc(CN3CCN(c4ncccn4)CC3)cc2)cc1 | 0 | 0 | ? | 79 | 118 | ? | ?
Clc1ccc(OCCCCCN2CCCC2)c(Br)c1 | 0 | 0 | 0 | 0 | 0 | - | -
Cc1ccc(/C=C2/NC(=O)N(Cc3ccccc3F)C2=O)s1 | 0 | 0 | 0 | 0 | 0 | 0 | 0
O=C(COc1cccc(F)c1)NNC(=O)Cc1ccc(S(=O)(=O)N2CCOCC2)s1 | 0 | 0 | 0 | 0 | 0 | 0 | 0
Cc1ccc(S(=O)(=O)N2CCN(C(=O)COC(=O)/C=C/c3ccccc3)CC2)c(C)c1 | 0 | 0 | 0 | 0 | 0 | 0 | 0
Cc1nn(C)c2c1c(C(F)(F)F)cc(=O)n2CC(=O)N1CCCCC1 | - | 0 | - | 0 | - | - | -
OC(COc1cccc2ccccc12)CN1CCN(c2ccccc2)CC1 (stereo not given) | 0 | 0 | 0 | 55.8 | 65.0 | ? | 0
CCCC(c1nnnn1Cc1ccc(OC)cc1)N1CCN(c2ccccc2)CC1 (stereo not given) | 0 | 0 | ? | 45 | 0 | 0 | ?
CC(=O)N1CCc2cc(S(=O)(=O)NC(CC(C)C)C(=O)Nc3ccc(C(C)C)cc3)ccc21 (stereo not given) | - | 0 | - | 0 | - | - | -
CCc1ccccc1NC(=O)c1cnc2sc(N3CCOCC3)nn2c1=O | - | 0 | - | 0 | - | - | -
COc1ccc2c(c1)OC[C@H]1[C@H]2N2C(=O)CN(C)C(=O)[C@@]2(C)[C@H]1c1ccccc1 | 0 | 0 | 0 | 0 | 0 | 0 | 0
Cc1ccccc1OCC(=O)NCC(c1ccc(Cl)cc1)N1CCCCC1 (stereo not given) | - | 0 | - | 0 | - | - | -
O=C(Nc1ccc(C(F)(F)F)cc1)C(Cc1ccccc1)n1cccc1 (stereo not given) | - | 0 | - | 0 | - | - | -

Source: PubChem (National Center for Advancing Translational Sciences (NCATS))
